# HttQ103 aggreg – reduces HttQ103-GFP aggregates in PC12 cells. PC12 HttQ103-GFP aggregates, Acumen cytometry, 40 h. Potency, µM (highest dose often 46.1 µM), usual class: inhibitors. 220,000 tested, 1.1% active; note: nearly all actives have a fitted effect of over 60% in size
#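 PC12 cells with ecdysone-inducible HTT exon1 Q103-GFP, induced by 100 nM tebufenozide, given compounds in a concentration series. GFP aggregates (1–25 um, 6 SD above background) counted in lysates by laser-scanning cytometry, 488 nm excitation.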
# PNC assembly inh – inhibitors of perinucleolar compartment assembly; AID 2417; activity change (PNC), negative = inhibition, % at 10 µM; 140,000 tested, 3.1% active; PC3M PTB-GFP, PNC prevalence imaging, 16 h; stronger effect = lower value;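 active = readout at or below -70, meaning at least 70% loss of cells showing the perinucleolar compartment, a nuclear body marking cancer cells; inconclusive = readout between -30 and a set limit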
#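 Read-out is percentage of cells bearing a perinucleolar compartment, from automated 20x imaging of fixed, Hoechst-stained PC3M PTB-GFP cells. Cells were seeded 4 h, then exposed 16 h to compound (23 nl of library stock) in duplicate plates.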
# HTT cytoprotect – cytoprotection in Huntington HTT-Q103 PC12 cell model; PC12 HTT-Q103 induced, cytoprotection, ATP luminescence, 40 h; AID 1471; 230,000 tested, 0.14% active; Potency, µM (series often up to 56.4 µM), hits mostly activators; note: nearly all actives have a fitted effect of over 45% in size
#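 Compounds added alongside 100 nM tebufenozide, which induces toxic Q103 huntingtin exon 1-GFP in stable PC12 cells; surviving cells quantified by luminescent ATP measurement. Medium: phenol red-free DMEM, 5% equine and 5% calf serum.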
# A number is an active result; - = inactive; ? = inconclusive; . = no result given; ! = not active in a repeat; [ ] = dose if it differs, or a comment. Many of the other results were omitted from the sample, so hits are more common in it than they were. Unless noted, calls come from the whole dose curve; as a rule, active = well fitted curve in the direction sought with a large enough effect; inconclusive = small, poorly fitted or top-dose-only effect, or another doubt; inactive = no such curve, though single readings can be large; an effect the other way counts as inactive or inconclusive.
SMILES,HttQ103 aggreg,PNC assembly inh,HTT cytoprotect
COc1cc(C(=O)Nc2cccc3cccnc23)cc(OC)c1OC,-,?,-
CCCN(Cc1ccccc1)S(=O)(=O)c1ccc(N2C(=O)CCC2=O)cc1,-,-,-
CCCC(=O)Nc1ccc(Cl)c(NC(=S)NC(=O)c2cc3ccccc3o2)c1,?,-,-[10 µM]
Cc1cccc(NC(=O)C(C)n2cc([N+](=O)[O-])cn2)n1 (configuration not stated),-,.,-
O=C(CN(c1ccccc1)S(=O)(=O)c1ccccc1)N1CCN(Cc2ccc3c(c2)OCO3)CC1,-,-88,-
CCn1c(SCC(=O)C(C)(C)C)nnc1-c1cnccn1,-,-100,-[10 µM]
Cc1cnc(C(=O)Nc2cccc3cccnc23)cn1,0.89µM,-,-
Cc1ccc(OCCNC(=O)c2cccc(Oc3ccc(C(F)(F)F)cc3[N+](=O)[O-])c2)cc1,-,?,-[10 µM]
O=C(NCc1cccnc1)C1c2ccccc2C(=O)N1C1CCCC1 (configuration not stated),-,-108.4,-[10 µM]
Cn1c(C(=O)OCC(=O)NCc2cccs2)cc2sccc21,-,-,-
O=C(O)c1ccccc1-c1c2cc(Br)c(=O)c(Br)c-2oc2c(Br)c(O)c(Br)cc12,10µM,.,-
COC(=O)c1ccc(N/C(C)=C/C(=O)c2ccc(C)o2)cc1,3.98µM,-,-
CCOc1ccccc1NC(=O)Cn1nnc(C(=O)Nc2ccccc2Cl)c1N,-,?,-[10 µM]
COc1ccc(/C=C/c2nc3ccccc3n2Cc2ccccc2OC)cc1,?,-,-[10 µM]
Cc1ccc(-n2c(CNc3ccc(F)cc3)nnc2SCC(=O)N2CCCC2)cc1,-,-,-
O=C(c1ccc(Cn2cc(Br)cn2)o1)n1cccn1,-,-83,-[10 µM]
CC(=O)NCCc1nc2ccccc2n1CCOc1ccccc1,-[9.22 µM],.,-[10 µM]
Cc1cc(C(=O)Nc2nnc(C3CCCCC3)s2)no1,-,-,-
O=C1NCCCC1C(=O)N/N=C/c1cccc([N+](=O)[O-])c1 (configuration not stated),-[9.22 µM],.,-[10 µM]
O=C(CSCc1c(Cl)cccc1Cl)NCC1CCCO1 (configuration not stated),-,-,-
CSc1nc(Oc2ccccc2)c2sccc2n1,-,-,-[10 µM]
CCCOC(=O)c1c(NC(=O)CCCn2nc([N+](=O)[O-])c(Cl)c2C)sc(C(=O)OC)c1C,-,-,-[10 µM]
CCOC(=O)CSC1=C(C#N)C(c2ccc(C)s2)CC(=O)N1 (configuration not stated),-,-88,-
O=C(c1cccc(OC(F)F)c1)N1CCN(c2ncccn2)CC1,-,?,-
NC(=S)N/N=C1\CC(c2ccc3c(c2)OCCCO3)Oc2ccc(F)cc21 (configuration not stated),-[9.22 µM],.,-[10 µM]
SMILES,HttQ103 aggreg,PNC assembly inh,HTT cytoprotect
CC(C)C(=O)NC(=O)[C@@H]1CCCN1C(=O)/C=C/c1ccccc1,-,-,.
Cc1nn(C)c(Cl)c1CN1CCCC(CO)(Cc2cccc(Cl)c2)C1 (configuration not stated),-[9.22 µM],.,-[10 µM]
CCC(NC(=O)/C(=C\c1ccc2c(c1)OCO2)NC(C)=O)C(=O)O (configuration not stated),-,-125,-[10 µM]
CC1CCCN(C(=S)SCC(=O)O)C1 (configuration not stated),-,-,-[10 µM]
NC(=O)C[C@@H]1NC(=O)[C@H](CCC(=O)O)NC(=O)c2cc([N+](=O)[O-])cc(I)c2OCC[C@@H](C(N)=O)NC1=O,-,-,.
O=C(Nc1ccccc1)c1cnc2n(c1=O)CCS2,-,-119,-
O=C(/C=C/c1cccc(Cl)c1)Nc1ncccn1,-,-,-[10 µM]
COc1cccc(-c2nnc3sc(-c4cccs4)nn23)c1,-,?,-
Cn1c(=O)c2c(SCC(=O)N3CCC(Cc4ccccc4)CC3)nc(C3CC3)nc2n(C)c1=O,.,.,-
O=C(CN1CCCC1)OCCCC1CCCCC1,-[9.22 µM],.,-[10 µM]
Cn1nc(C(F)(F)F)c(-c2cccc(C(F)(F)F)c2)c1NC(=O)Nc1ccc(F)cc1,-[9.22 µM],.,-[10 µM]
O=C(Nc1cccc(C(=O)N2CCN(Cc3ccccc3)CC2)c1)c1ccccc1,11µM,-,-
CCOC(=O)C1=C(N)OC2=C(C(=O)CCC2)C1c1ccc(C)s1 (configuration not stated),-,-107.1,-
CCC(C)(C)n1nnnc1C(C(C)C)N1CCC(C(N)=O)CC1 (configuration not stated),-,-,-[10 µM]
CCC(=O)N1CCc2cc(Br)cc(S(=O)(=O)N3CCN(C(=O)c4ccco4)CC3)c21,-,-,-[10 µM]
Cc1nn(C)c(C)c1CNC(=O)/C=C/c1ccccc1F,-,-113,.
O=C(c1cccs1)N1CCN(Cc2ccccc2)CC1,?,-109,.
S=C1NCCc2ccc(Cl)cc2C1c1ccccc1Cl (configuration not stated),-,-100.0,?
O=S(=O)(CCC(F)=C(F)F)c1nnnn1C1CCCCC1,.,.,4µM
c1nc2sc3c(c2c2nnnn12)CCC3,?,-,-
CCCCCCCC[n+]1cccc(C(=O)N(CC)CC)c1,-,-124,.
Cc1ccc(OCC(=O)Nc2ccc(F)cc2)cc1C,-,-100.0,-[10 µM]
COCCN(C(=O)COc1ccccc1)c1nnc(-c2cccnc2)s1,-,-,-[10 µM]
CCN1/C(=C/c2ccc3ccccc3[n+]2CC)C=Cc2ccccc21,3.2µM,-,-[10 µM]
COc1ccc(-n2nc(C(=O)Nc3ccc4c(c3)OCO4)c3ccccc3c2=O)c(OC)c1,-,?,-
SMILES,HttQ103 aggreg,PNC assembly inh,HTT cytoprotect
C=C1CCC2[C@](C)(CO)[C@H](O)CC[C@@]2(C)[C@@H]1C/C=C1/C(=O)OC[C@H]1O (some centres not stated),.,.,7.1µM
Cc1nn(Cc2ccc(Cl)cc2)c(C)c1NC(=O)c1ccc([N+](=O)[O-])cc1,?,-83.9,-[10 µM]
CC(=O)NC(N(C#N)c1nc(Cl)nc(N(C)C)n1)C(Cl)(Cl)Cl (configuration not stated),-[9.22 µM],.,-[10 µM]
CCOC(=O)c1c(C)c(C(=O)NC(C)COC)c(C)n1CC (configuration not stated),-,-101.7,-[10 µM]
COC(=O)C1=C(C(=O)OC)[C@@H]2N(C)c3ccc(OC)cc3[C@@]23C[C@@H](C(=O)OC)N(S(=O)(=O)c2ccc([N+](=O)[O-])cc2)C3=N1,-[9.22 µM],.,-[10 µM]
N#Cc1ccccc1OCC(O)CS(=O)(=O)c1ccccc1 (configuration not stated),-[9.22 µM],.,-
Cc1cc(C)n(-c2nc3nonc3nc2-n2nc(C)cc2C)n1,-,-,-[10 µM]

# From PubChem
